Of roughly 7,900 targets only a part is listed; those with a hit were picked by preference. About 0.6% of all pairs of compound and target were hits. Unmarked numbers belong to inactive results.
Columns and labels:
Experiment in all cases: log2 fold change, soluble protein after heating vs DMSO (PISA); higher = thermal stabilisation; K562 cells, 10 uM, 30 min; active = over 0.2 and 3.5 SD of the protein, either way, in both replicates (recomputed)
[1] = compound: CS(=O)(=O)c1ccc(-c2cnc(N)c(C(=O)Nc3ccccc3)n2)cc1
Method in brief: (§1)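 Aliquots of K562 cells (2×10^6 cells/mL) treated with 10 μM compound for 30 min were heated for 3 min over 48°C-58°C. After pooling and extraction in PBS with 0.5% NP-40 at 4°C, soluble protein from a 21,000xg, 90 min spin was quantified by TMTpro 16plex LC-MS/MS with channel sums equalised. Thermal stability is expressed against control samples, from duplicates, as a log2 fold change.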

crizotinib = compound: C[C@@H](Oc1cc(-c2cnn(C3CCNCC3)c2)cnc1N)c1c(Cl)ccc(F)c1Cl [crizotinib]
Method in brief: as §1

[2] = compound: C[C@@H]1COCCN1C2=NC(=NC(=C2)C3(CC3)S(=O)(=O)C)C4=C5C=CNC5=CC=C4
Method in brief: as §1

[3] = compound: C[C@H](C1=CC=C(C=C1)C(=O)NC2=C3C=CNC3=NC=C2)N
Method in brief: as §1

duvelisib = compound: C[C@H](Nc1ncnc2nc[nH]c12)c1cc2cccc(Cl)c2c(=O)n1-c1ccccc1 [duvelisib]
Method in brief: as §1

gandotinib = compound: Cc1cc(Nc2cc(CN3CCOCC3)c3nc(C)c(Cc4ccc(Cl)cc4F)n3n2)n[nH]1 [gandotinib]
Method in brief: as §1

tozasertib = compound: Cc1cc(Nc2cc(N3CCN(C)CC3)nc(Sc3ccc(NC(=O)C4CC4)cc3)n2)n[nH]1 [tozasertib]
Method in brief: as §1

[4] = compound: Cc1cc(SCc2sc(-c3ccc(C(F)(F)F)cc3)nc2C)ccc1OCC(=O)O
Method in brief: as §1

doramapimod = compound: Cc1ccc(-n2nc(C(C)(C)C)cc2NC(=O)Nc2ccc(OCCN3CCOCC3)c3ccccc23)cc1 [doramapimod]
Method in brief: as §1

ispinesib = compound: Cc1ccc(C(=O)N(CCCN)[C@@H](c2nc3cc(Cl)ccc3c(=O)n2Cc2ccccc2)C(C)C)cc1 [ispinesib]
Method in brief: as §1

bafetinib = compound: Cc1ccc(NC(=O)c2ccc(CN3CC[C@H](N(C)C)C3)c(C(F)(F)F)c2)cc1Nc1nccc(-c2cncnc2)n1 [bafetinib]
Method in brief: as §1

[5] = compound: Cc1cccc(CC(=O)N2CCc3c2ccc(-c2cn(C)c4ncnc(N)c24)c3F)n1
Method in brief: as §1

nilotinib = compound: Cc1cn(-c2cc(NC(=O)c3ccc(C)c(Nc4nccc(-c5cccnc5)n4)c3)cc(C(F)(F)F)c2)cn1 [nilotinib]
Method in brief: as §1

[6] = compound: Cc1nc(Nc2n[nH]c3c2CN(C(=O)N[C@H](CN(C)C)c2ccccc2)C3(C)C)c2sccc2n1
Method in brief: as §1

dasatinib = compound: Cc1nc(Nc2ncc(C(=O)Nc3c(C)cccc3Cl)s2)cc(N2CCN(CCO)CC2)n1 [dasatinib]
Method in brief: as §1

[7] = compound: Cc1ncc(-c2ccnc(Nc3ccc(S(C)(=O)=O)cc3)n2)n1C(C)C
Method in brief: as §1

[8] = compound: Cn1cc(-c2ccc3c(c2)CCN3C(=O)Cc2cccc(C(F)(F)F)c2)c2c(N)ncnc21
Method in brief: as §1

[9] = compound: Cn1cc(-c2ccc3nnc(C(F)(F)c4ccc5ncccc5c4)n3n2)cn1
Method in brief: as §1

tipifarnib = compound: Cn1cncc1[C@@](N)(c1ccc(Cl)cc1)c1ccc2c(c1)c(-c1cccc(Cl)c1)cc(=O)n2C [tipifarnib]
Method in brief: as §1

mubritinib = compound: FC(F)(F)c1ccc(/C=C/c2nc(COc3ccc(CCCCn4ccnn4)cc3)co2)cc1 [mubritinib]
Method in brief: as §1

UniProt Q53EL6, sequence (Q53EL6 whole entry, looked up): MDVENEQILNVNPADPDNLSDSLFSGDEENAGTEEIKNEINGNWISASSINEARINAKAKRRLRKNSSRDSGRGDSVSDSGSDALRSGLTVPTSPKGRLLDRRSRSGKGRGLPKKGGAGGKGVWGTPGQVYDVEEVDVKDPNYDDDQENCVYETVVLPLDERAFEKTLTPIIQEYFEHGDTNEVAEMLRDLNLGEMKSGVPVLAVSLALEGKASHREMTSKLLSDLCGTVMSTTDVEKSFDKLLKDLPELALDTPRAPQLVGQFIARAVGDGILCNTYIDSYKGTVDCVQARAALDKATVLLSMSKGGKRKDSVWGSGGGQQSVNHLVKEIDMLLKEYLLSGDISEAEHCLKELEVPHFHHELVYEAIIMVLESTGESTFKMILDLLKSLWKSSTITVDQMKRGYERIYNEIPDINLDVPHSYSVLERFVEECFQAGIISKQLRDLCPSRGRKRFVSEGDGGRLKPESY
UniProt P50897, sequence (P50897 whole entry, looked up): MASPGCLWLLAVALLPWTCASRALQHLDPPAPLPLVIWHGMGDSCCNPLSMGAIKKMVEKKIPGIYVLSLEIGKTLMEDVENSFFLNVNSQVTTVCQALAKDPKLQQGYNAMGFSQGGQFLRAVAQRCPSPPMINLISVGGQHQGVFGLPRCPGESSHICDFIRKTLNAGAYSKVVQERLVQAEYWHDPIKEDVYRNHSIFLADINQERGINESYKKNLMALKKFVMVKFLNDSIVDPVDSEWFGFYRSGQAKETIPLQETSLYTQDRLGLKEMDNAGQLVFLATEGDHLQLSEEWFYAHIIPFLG
UniProt Q8WUA2, sequence (Q8WUA2 whole entry, looked up): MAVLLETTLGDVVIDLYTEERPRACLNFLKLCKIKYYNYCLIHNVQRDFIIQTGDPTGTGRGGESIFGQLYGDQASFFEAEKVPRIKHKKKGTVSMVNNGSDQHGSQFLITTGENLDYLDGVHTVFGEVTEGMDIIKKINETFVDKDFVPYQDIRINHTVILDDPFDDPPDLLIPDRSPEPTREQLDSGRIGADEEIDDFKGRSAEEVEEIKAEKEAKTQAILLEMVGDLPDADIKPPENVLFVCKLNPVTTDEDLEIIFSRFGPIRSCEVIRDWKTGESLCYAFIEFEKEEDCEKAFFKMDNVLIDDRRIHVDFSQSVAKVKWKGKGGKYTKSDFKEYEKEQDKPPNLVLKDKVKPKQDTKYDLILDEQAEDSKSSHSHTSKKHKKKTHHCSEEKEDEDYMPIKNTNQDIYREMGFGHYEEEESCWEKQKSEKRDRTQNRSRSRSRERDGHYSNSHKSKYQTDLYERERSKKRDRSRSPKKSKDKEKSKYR
UniProt Q14671, sequence (Q14671 whole entry, looked up): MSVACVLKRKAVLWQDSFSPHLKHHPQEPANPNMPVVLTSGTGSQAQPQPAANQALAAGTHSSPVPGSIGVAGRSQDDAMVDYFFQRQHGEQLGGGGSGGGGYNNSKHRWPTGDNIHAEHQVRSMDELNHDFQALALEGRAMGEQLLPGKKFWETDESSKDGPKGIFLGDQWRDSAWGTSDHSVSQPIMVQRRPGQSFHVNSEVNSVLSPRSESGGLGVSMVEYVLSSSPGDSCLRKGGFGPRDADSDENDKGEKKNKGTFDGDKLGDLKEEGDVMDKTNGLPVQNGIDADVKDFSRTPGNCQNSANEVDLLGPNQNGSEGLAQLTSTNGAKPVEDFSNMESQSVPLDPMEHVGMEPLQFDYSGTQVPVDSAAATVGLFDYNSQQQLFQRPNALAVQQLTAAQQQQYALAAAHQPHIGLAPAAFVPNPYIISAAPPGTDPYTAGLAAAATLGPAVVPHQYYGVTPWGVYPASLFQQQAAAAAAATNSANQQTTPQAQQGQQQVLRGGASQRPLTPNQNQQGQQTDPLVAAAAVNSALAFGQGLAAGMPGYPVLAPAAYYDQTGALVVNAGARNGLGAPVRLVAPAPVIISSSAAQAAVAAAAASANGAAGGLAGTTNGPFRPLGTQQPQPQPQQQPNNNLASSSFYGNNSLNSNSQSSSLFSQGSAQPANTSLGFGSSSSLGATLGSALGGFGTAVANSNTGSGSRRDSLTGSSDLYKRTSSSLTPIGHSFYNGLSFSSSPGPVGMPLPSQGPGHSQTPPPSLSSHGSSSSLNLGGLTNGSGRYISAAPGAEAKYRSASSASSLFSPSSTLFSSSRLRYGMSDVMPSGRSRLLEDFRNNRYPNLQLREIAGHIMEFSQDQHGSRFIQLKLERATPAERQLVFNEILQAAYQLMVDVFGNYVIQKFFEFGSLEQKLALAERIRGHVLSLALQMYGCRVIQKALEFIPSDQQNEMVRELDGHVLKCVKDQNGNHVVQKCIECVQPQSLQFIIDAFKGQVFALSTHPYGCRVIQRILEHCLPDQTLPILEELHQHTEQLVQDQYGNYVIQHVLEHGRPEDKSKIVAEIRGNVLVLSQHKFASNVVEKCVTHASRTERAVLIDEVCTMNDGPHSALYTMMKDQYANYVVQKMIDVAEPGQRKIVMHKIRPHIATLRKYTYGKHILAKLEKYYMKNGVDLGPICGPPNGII
UniProt Q13200, sequence (Q13200 whole entry, looked up): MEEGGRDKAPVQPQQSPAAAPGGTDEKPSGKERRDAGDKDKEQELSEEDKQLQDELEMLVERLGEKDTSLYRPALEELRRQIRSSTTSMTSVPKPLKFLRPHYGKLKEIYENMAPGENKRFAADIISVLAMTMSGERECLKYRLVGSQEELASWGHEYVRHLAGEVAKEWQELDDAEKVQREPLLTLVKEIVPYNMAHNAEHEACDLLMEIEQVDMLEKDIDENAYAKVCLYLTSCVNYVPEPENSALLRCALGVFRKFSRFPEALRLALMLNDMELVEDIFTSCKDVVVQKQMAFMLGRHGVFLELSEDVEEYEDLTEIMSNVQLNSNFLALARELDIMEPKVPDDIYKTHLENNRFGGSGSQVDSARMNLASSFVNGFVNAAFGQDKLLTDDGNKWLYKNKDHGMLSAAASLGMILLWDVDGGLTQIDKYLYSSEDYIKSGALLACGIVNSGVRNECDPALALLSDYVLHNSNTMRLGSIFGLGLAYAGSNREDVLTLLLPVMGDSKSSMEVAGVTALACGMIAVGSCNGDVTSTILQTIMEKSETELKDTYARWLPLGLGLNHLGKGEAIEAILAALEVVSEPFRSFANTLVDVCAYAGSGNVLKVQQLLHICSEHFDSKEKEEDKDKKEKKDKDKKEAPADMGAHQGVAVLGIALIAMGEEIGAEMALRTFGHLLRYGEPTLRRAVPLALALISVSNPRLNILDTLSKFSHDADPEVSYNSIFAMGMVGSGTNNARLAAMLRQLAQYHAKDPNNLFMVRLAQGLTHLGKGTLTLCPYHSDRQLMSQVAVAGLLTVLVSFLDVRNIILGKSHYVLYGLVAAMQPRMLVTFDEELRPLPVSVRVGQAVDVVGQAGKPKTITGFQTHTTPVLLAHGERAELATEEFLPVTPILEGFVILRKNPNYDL
UniProt Q13356, sequence (Q13356 whole entry, looked up): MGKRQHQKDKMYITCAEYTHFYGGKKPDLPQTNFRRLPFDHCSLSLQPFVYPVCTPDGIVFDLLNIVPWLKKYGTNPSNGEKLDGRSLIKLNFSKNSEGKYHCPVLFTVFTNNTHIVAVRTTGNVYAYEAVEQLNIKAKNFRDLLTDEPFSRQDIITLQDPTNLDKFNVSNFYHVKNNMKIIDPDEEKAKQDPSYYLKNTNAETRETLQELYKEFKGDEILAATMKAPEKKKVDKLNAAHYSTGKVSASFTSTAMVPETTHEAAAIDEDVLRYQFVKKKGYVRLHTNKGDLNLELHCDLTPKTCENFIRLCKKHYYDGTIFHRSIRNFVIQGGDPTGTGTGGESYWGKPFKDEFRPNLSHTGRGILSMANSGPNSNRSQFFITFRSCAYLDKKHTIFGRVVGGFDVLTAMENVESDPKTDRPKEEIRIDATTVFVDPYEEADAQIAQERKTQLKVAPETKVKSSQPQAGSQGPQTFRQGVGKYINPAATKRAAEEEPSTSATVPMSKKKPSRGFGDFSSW
UniProt Q8WUM4, sequence (Q8WUM4 whole entry, looked up): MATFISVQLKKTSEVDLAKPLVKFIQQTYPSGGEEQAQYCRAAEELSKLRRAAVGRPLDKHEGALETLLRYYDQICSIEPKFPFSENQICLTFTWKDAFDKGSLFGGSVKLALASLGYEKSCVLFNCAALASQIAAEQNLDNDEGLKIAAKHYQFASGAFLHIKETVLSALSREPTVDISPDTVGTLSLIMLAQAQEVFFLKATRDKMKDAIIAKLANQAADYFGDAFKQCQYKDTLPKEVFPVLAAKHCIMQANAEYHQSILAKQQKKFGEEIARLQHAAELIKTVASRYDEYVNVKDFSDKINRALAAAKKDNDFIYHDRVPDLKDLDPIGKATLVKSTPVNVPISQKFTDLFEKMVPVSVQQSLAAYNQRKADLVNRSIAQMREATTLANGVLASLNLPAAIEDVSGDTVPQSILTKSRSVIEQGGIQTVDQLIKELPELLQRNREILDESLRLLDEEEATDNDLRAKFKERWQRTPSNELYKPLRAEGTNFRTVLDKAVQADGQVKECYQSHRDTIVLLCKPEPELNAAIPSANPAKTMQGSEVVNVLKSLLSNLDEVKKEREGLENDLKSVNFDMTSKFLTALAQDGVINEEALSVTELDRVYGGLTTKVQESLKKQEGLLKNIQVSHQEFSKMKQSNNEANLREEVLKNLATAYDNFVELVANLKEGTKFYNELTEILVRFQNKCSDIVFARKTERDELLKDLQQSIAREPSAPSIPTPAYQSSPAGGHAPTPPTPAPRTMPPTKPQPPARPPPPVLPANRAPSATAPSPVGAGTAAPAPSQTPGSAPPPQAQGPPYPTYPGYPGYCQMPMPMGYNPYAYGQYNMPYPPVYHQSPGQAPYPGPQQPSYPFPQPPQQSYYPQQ
UniProt P06454, sequence (P06454 whole entry, looked up): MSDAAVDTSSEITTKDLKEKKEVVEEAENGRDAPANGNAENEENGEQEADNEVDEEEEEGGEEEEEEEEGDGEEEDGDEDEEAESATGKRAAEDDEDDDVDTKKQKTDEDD

Target | log2 fold change [1] | log2 fold change (crizotinib) | log2 fold change [2] | log2 fold change [3] | log2 fold change (duvelisib) | log2 fold change (gandotinib) | log2 fold change (tozasertib) | log2 fold change [4] | log2 fold change (doramapimod) | log2 fold change (ispinesib) | log2 fold change (bafetinib) | log2 fold change [5] | log2 fold change (nilotinib) | log2 fold change [6] | log2 fold change (dasatinib) | log2 fold change [7] | log2 fold change [8] | log2 fold change [9] | log2 fold change (tipifarnib) | log2 fold change (mubritinib)
PCTP (UniProt Q9UKL6) | 0.094 | -0.135 | 0.031 | 0.003 | -0.039 | 0.029 | -0.042 | -0.033 | -0.048 | 0.015 | -0.067 | -0.004 | -0.04 | 0.114 | -0.024 | -0.017 | 0.065 | 0.036 | -0.104 | 0.063
PDCD6IP (UniProt Q8WUM4) | 0.078 | -0.177 | 0.067 | 0.077 | 0.026 | -0.117 | 0.085 | 0.17 | -0.042 | -0.14 | 0.042 | 0.157 | -0.116 | -0.205 | -0.283 | 0.069 | 0.016 | 0.068 | -0.221 | 0.105
PPIL4 (UniProt Q8WUA2) | -0.022 | -0.013 | 0.027 | -0.01 | 0.025 | 0 | -0.026 | 0.021 | 0.019 | -0.017 | -0.001 | 0.002 | 0.002 | -0.483 (active) | -0.065 | -0.113 | -0.031 | -0.018 | -0.01 | 0.005
PIGG (UniProt Q5H8A4) | 0.062 | -0.053 | 0.01 | -0.041 | 0.046 | -0.035 | -0.013 | 0.011 | 0.098 | -0.02 | -0.034 | 0.047 | 0.083 | 0.007 | -0.013 | -0.022 | 0.004 | -0.044 | 0.012 | 0.038
PDCD4 (UniProt Q53EL6) | 0.096 | 0.09 | 0.303 | 0.007 | 0.133 | -0.141 | 0.126 | 0.066 | -0.047 | 0.039 | 0.065 | -0.014 | 0.017 | 0.025 | -0.144 | 0.144 | 0.022 | 0.077 | -0.172 | 0.104
PUM1 isoform 3 (UniProt Q14671) | 0.007 | -0.02 | -0.007 | 0.071 | 0.008 | -0.055 | 0.007 | 0.007 | -0.03 | 0.01 | -0.062 | 0.006 | -0.047 | -0.066 | -0.044 | -0.014 | 0.01 | 0 | -0.015 | 0.007
PPT1 (UniProt P50897) | 0.022 | -0.57 (active) | -0.008 | -0.029 | 0.023 | -0.018 | -0.012 | 0.023 | -0.004 | -0.394 (active) | -0.742 (active) | 0.011 | 0.021 | 0.02 | 0 | -0.001 | 0.006 | 0.019 | 0.025 | 0.027
PSMC1 (UniProt P62191) | 0.011 | 0.023 | -0.072 | 0.073 | -0.047 | 0.06 | 0.039 | 0.01 | 0.033 | -0.036 | 0.065 | 0.02 | -0.025 | 0.062 | 0.036 | -0.014 | -0.082 | 0 | 0.087 | -0.015
PDE4DIP isoform 4 (UniProt Q5VU43) | -0.007 | 0.02 | 0.134 | -0.002 | 0.072 | 0.106 | -0.011 | 0.008 | 0.01 | -0.073 | 0.022 | -0.071 | -0.054 | -0.113 | 0.037 | -0.027 | 0.021 | 0.021 | 0.038 | 0.022
PRKCG (UniProt P05129) | 0.078 | -0.005 | 0.188 | 0.028 | 0.244 | -0.149 | -0.04 | 0.11 | -0.029 | 0 | -0.012 | 0.067 | 0.019 | -0.385 | 0.022 | 0.018 | 0.015 | -0.132 | -0.095 | 0.047
PPIL2 (UniProt Q13356) | 0.029 | 0.027 | 0.061 | -0.012 | 0.121 | -0.081 | 0.039 | 0.131 | -0.079 | 0.037 | -0.008 | 0.032 | -0.056 | -0.086 | -0.127 | 0.068 | 0.03 | 0.046 | -0.142 | 0.011
PIKFYVE (UniProt Q9Y2I7) | -0.016 | -0.068 | 0.096 | 0.073 | 0.005 | -0.062 | -0.005 | 0.091 | 0.023 | -0.061 | -0.031 | 0.153 | -0.015 | 0.045 | -0.061 | -0.092 | 0.005 | 0.031 | 0.108 | 0.017
PARL (UniProt Q9H300) | -0.004 | -0.036 | 0.186 | -0.011 | 0.03 | 0.025 | -0.017 | -0.035 | -0.009 | -0.193 | -0.169 | 0.061 | 0.047 | -0.011 | 0.015 | 0.018 | 0.017 | 0.051 | -0.023 | 0.021
PSMC4 (UniProt P43686) | 0 | 0.007 | -0.056 | 0.06 | -0.076 | -0.011 | 0.04 | 0.001 | 0.02 | -0.02 | 0.087 | 0 | -0.013 | 0.05 | 0.052 | -0.019 | -0.128 | -0.037 | 0.117 | -0.012
PTMA (UniProt P06454) | -0.041 | -0.302 | -0.155 | -0.034 | 0.006 | 0.059 | 0.154 | -0.042 | 0.072 | 0.199 | -0.076 | -0.047 | 0.023 | 0.001 | -0.01 | -0.031 | 0.177 | -0.147 | -0.02 | 0.109
PSMD2 (UniProt Q13200) | 0.017 | 0.019 | -0.063 | 0.075 | -0.064 | 0.015 | 0.023 | 0.004 | 0.021 | -0.017 | 0.079 | 0 | -0.031 | 0.061 | 0.031 | -0.005 | -0.12 | -0.006 | 0.07 | -0.038

From the supplement of paper PMC10849652
